Source: PubChem (Corson Lab, School of Medicine, Indiana University)
FECH inh = blocks human mitochondrial ferrochelatase activity; purified FECH, Ni-mesoporphyrin absorbance 550 nm; hit rate 3.3% among 20,000; calls only at 10 µM (by protocol); P22830; AID 1671448;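 active = enzyme reaction rate more than 3 SD below the solvent-only control wells on the same plate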;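 note: lower slope than DMSO wells means FECH inhibition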
Target sequence (P22830 whole entry, looked up): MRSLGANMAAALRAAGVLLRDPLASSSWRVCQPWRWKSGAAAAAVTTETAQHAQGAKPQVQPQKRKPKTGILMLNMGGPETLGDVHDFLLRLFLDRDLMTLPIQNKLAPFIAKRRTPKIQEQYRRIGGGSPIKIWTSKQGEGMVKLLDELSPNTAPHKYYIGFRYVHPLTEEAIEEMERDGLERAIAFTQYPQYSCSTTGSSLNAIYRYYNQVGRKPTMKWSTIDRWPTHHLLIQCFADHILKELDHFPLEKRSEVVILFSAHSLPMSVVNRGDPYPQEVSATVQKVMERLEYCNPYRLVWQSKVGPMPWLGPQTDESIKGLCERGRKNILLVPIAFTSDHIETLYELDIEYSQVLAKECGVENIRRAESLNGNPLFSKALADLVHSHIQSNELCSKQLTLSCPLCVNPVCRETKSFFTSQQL
Starred values were filed as active, the others as inactive; i = inactive; + = active, no number. The sample as a whole holds a higher share of hits than the screen did.

SMILES	FECH inh
CCOc1ccc(NC(=O)CN2CCCN(Cc3ccc(Cl)cc3)S2(=O)=O)cc1	+
Cc1cc(NC(=O)c2cccc(C(F)(F)F)c2)n(-c2ncnc3c2cnn3-c2ccccc2)n1	i
COc1ccc(Cn2c(CNC(=O)c3cccc(OC)c3)nc3cccnc32)cc1	i
CCCc1cc(=O)n2[nH]c(CNc3cccc(C)c3)nc2n1	+
COc1ccc(OC)c(Nc2nc(NCc3ccccc3OC)nc3c2cnn3-c2ccccc2)c1	i
Cc1cccc(-n2cc(CN(C)C(=O)C(=O)c3ccco3)cn2)c1	i
CCc1cccc(C)c1NS(=O)(=O)c1cc(C(=O)N2CCCC2)cs1	i
Cc1ccc(C2=CC(c3c(F)cccc3Cl)n3nc(NS(=O)(=O)c4ccccc4)nc3N2)cc1 (stereo unspecified)	i
Cc1ccccc1NCc1nc2nc(C)c(Cc3ccc(Cl)cc3)c(=O)n2[nH]1	i
CCOC(=O)c1ccccc1NC(=O)CN1CCCN(Cc2cccc(C)c2)S1(=O)=O	i
CN1CCN(Cc2cc(=O)n3[nH]c(-c4ccc(C(C)(C)C)cc4)nc3n2)CC1	i
CCCc1c(C)nc2ncnn2c1Sc1ccc(NC(=O)c2ccccc2OC)cc1	i
CC(C)N(CCCNC(=O)C1CCCN1c1nnc(N2CCCC2=O)s1)Cc1ccccc1 (stereo unspecified)	i
CC(=O)c1cccc(-c2ccnc3[nH]ccc23)c1	+
CCCCn1ncc(C)c1NC(=O)C1CC(=O)c2ccccc21 (stereo unspecified)	i
CC(=O)N1CCc2c(sc(NC(=O)c3ccc(OC(C)C)cc3)c2-c2nc3ccccc3s2)C1	i
CC1CCCN(C(=O)c2[nH]cnc2C(=O)NCc2ccccc2)C1 (stereo unspecified)	i
CCN1CCc2c(sc(NC(=O)c3ccc(Cl)cc3)c2C(=O)OC)C1	i
CC(C)CCNC(=O)CN1c2ccc(Br)cc2-c2ccccc2S1(=O)=O	+
COc1cc(Cl)c(NC(=O)CN2C(=O)CN(C)C(=O)c3ccccc32)c(OC)c1	i
Cc1cccc(N(Cc2nc3nc(C)cc(C)n3n2)C(=O)c2ccc(F)cc2)c1	+
O=C(Nc1nc2n(n1)C(c1c(F)cccc1Cl)C=C(c1ccccc1)N2)c1ccccc1F (stereo unspecified)	i
CCCC(=O)Nc1nc2n(n1)C(c1c(F)cccc1Cl)C=C(c1ccc(Cl)cc1)N2 (stereo unspecified)	i
COc1ncccc1-c1nc(N(C)C)nc2c1CCCC2	i
COc1ccc(C(=O)Nc2nc3n(n2)C(c2ccccc2)C=C(c2ccc(Cl)cc2)N3)cc1OC (stereo unspecified)	i
SMILES	FECH inh
CCOC(=O)CCc1c(C)nc2nc(CNc3cccc(C(F)(F)F)c3)[nH]n2c1=O	+
Cc1ccc(C2=CC(c3c(F)cccc3Cl)n3nc(NS(C)(=O)=O)nc3N2)cc1 (stereo unspecified)	+
Cc1ccc(NC(=O)CN2CCN(Cc3ccccc3C)S2(=O)=O)cc1	i
CC(CC(=O)Nc1ccc(S(N)(=O)=O)cc1)S(=O)(=O)c1ccc2c(c1)NC(=O)CCS2 (stereo unspecified)	i
Cc1ccc(C2(O)CCN(S(=O)(=O)c3ccc(C)c(F)c3)CC2)nc1	i
CCc1ccc(NC(=O)Nc2ccc(Sc3cc(CC)nc4nc(C)nn34)cc2)cc1	i
O=C(CSc1ncn[nH]1)NCc1cccnc1Oc1ccccc1F	i
Cc1ccccc1-c1nc2nc(CNC(C)C)cc(=O)n2[nH]1	i
CCCC(C(=O)Nc1cc(OC)cc(OC)c1)N1Cc2ccccc2C1=O (stereo unspecified)	i
CCCc1c(C)nc2ncnn2c1Sc1ccccc1NC(=O)c1ccc(C)cc1	i
CCCc1cc(Sc2ccc(NC(=O)c3cccc(C)c3)cc2)n2ncnc2n1	i
CCc1ccc(NCc2cc(=O)n3[nH]c(NCc4ccc(Cl)cc4)nc3n2)cc1	i
Cc1cccc(CNS(=O)(=O)c2ccc3c(c2)CCN3C(=O)CCC(=O)N2CCOCC2)c1	i
CCc1cc(Sc2ccc(NC(=O)c3ccc(F)cc3)cc2)n2ncnc2n1	i
CCc1oc(C(N)=O)cc1CN1CCOC(c2ccc(Cl)c(Cl)c2)C1 (stereo unspecified)	i
COC(=O)N1CCc2onc(-c3ccc(-c4ccccc4)cc3)c2C1	i
CCOc1ccc(NCc2cc(=O)n3[nH]c(NCc4ccccc4)nc3n2)cc1	i
CCN(CC)c1ncc(NS(=O)(=O)c2ccc(C3CCCCC3)cc2)cc1C(=O)O	i
OCC#Cc1csc(CN2CCN(c3nccc4ccccc34)CC2)c1	i
Cc1ccc(C2=CC(c3c(F)cccc3Cl)n3nc(NC(=O)c4cccc(Cl)c4)nc3N2)cc1 (stereo unspecified)	i
CC1CCN(c2ccc(NC(=O)CN3C(=O)c4ccccc4S3(=O)=O)cc2Cl)CC1	i
COC(=O)[C@H](C)NC(=O)Cc1csc(-c2ccccc2)n1	i
COc1ccc(-c2ccn[nH]2)cc1C(F)(F)F	i
Cc1ccc(-c2ccc(N3CCC(C(=O)NCCCN(C)Cc4ccccc4)CC3)nn2)cc1	i
COc1ccc(-c2nc(Cn3c(=O)c4cnc(-c5cccs5)nc4n(C)c3=O)c(C)o2)cc1OC	i
CCOC(=O)c1ccc(NC(=O)C2CCN(c3ccc(-c4cccs4)nn3)CC2)cc1	i
